Our source for the INHIBITION values is ChEMBL document CHEMBL4513216, “Probing the Open Global Health Chemical Diversity Library for Multistage-Active Starting Points for Next-Generation Antimalarials” (ACS Infect Dis, 2020).

Molecules are shown by their SMILES. The campaign covered roughly 69,000 compounds. About 8,600 (12%) showed an effect of 50% or more. Only a selection was taken, and strong results are over-represented in it overall.

The test system of this test is Plasmodium berghei. The test is described as follows: Screen against P. berghei liver stage (PbLuc), transformed with Luciferase, at 10uM. In kind it is functional, HepG2. The conditions noted are these: tested at 10 uM.
On to `O=C(c1ccco1)N1CCO[C@@H]2CNC[C@@H]21`, for which the INHIBITION came out at 22.2%.

Consider `Cc1ccc(N2CCCC(NCc3cccc4c3OCO4)C2)nn1` (stereo not drawn), for which the INHIBITION came to 16.8%. In the case of `CC(C)c1nc(CN2CCc3onc(-c4cccc(F)c4)c3C2)no1`, the INHIBITION is given as 84.1%.

With `O=C(NC1CCCC1)NC1CCc2[nH]c(=O)ccc2C1` (stereo not drawn), the INHIBITION is 34.9%. Turning to `N#Cc1ccccc1CN(CCO)Cc1ccsc1`, the INHIBITION stood at 36.4%.

On to `COc1cccc(CN2CCC(c3nnc(-c4cnc(C)cn4)o3)C2)c1` (stereo not drawn), for which the INHIBITION stood at 29.3%. Turning to `c1cc2ccc(N3CCN(Cc4ccc5c(c4)OCO5)CC3)nc2[nH]1`, the INHIBITION is 44.7%.

In the case of `O=C(NCc1ccncc1)c1nc2c(o1)CN(C(=O)c1cccnc1)C2`, the INHIBITION was 29%. `COc1ncc(NC(=O)c2ccco2)c(OC)n1`: the INHIBITION was 36.6%. The value for `NC(=O)c1cccc(C(=O)N2CCCC(n3ccnc3)C2)c1` (stereo not drawn) was -31.5%; that for `Cc1cccc(C(=O)N2C[C@@H]3CCN(c4cccnc4)C[C@@H]3C2)c1` was 23.3%; that for `CC(C)[C@H]1COC(=O)N1CC(=O)N1CCCN(C(=O)c2ccoc2)CC1` was 52.1%. Under `Cc1nc(COC[C@H]2CCC[C@]23CN(CC2CC2)CCO3)cs1` stands 54.4%; under `CC1CCN(S(=O)(=O)N2CCCN(CC3CCCO3)CC2)CC1` (stereo not drawn), 38%. On to `CCCNC(=O)C1CCCN(Cc2ccc(-n3cncn3)c(C)c2)C1` (stereo not drawn), for which the INHIBITION is on record as -14.5%.

With `CC(CC(=O)Nc1ncn(CC(=O)N2CCCCCC2)n1)C1CC1` (stereo not drawn), the INHIBITION is on record as -28.8%.

On to `Cc1cccc(NC2CCN(C(=O)Nc3cn[nH]c3)CC2)n1`, for which the INHIBITION is listed as 28.8%. Under `COCCc1noc(CN2CCCC2c2c(C)nn(C)c2Cl)n1` (stereo not drawn) stands 5.9%; under `Cc1ccc(N2CCC3(CC2)CNC(=O)CO3)nn1`, 21.7%.

As for `N[C@H]1CN(S(=O)(=O)Cc2ccccc2)C[C@@H]1C1CC1`, the INHIBITION amounted to -28.7%. Take `Cc1ccc(N2CCC(C(O)Cc3ccccc3)CC2)nn1` (stereo not drawn): the INHIBITION turned out to be -2.97%. With `Cc1noc(C)c1C(=O)N1C[C@@H]2C[C@@H](c3ccncn3)O[C@@H]2C1`, the INHIBITION is given as -10.9%.

`CCc1nnc(C2Cc3ccccc3CN2Cc2cc(C)no2)o1` (stereo not drawn): the INHIBITION came to 58.1%.

In the case of `Cn1cccc1C(=O)N1CCc2ccc(=O)n(C)c2CC1`, the INHIBITION is 21.4%. Turning to `O=S1(=O)c2ccccc2OCC2(CCN(CCO)CC2)CN1CC1CC1`, the INHIBITION is given as -8.94%. Under `Nc1cc(-c2ccc(C(=O)O)cc2O)c2cc[nH]c2n1` stands 2.91%. In the case of `Cn1cc(C2=NOC(C(=O)NC3(c4ccccc4F)CCCC3)C2)cn1` (stereo not drawn), the INHIBITION is reported as 45.6%. Under `C[C@]1(O)CN(CC(=O)N2CCCC2)CC[C@@H]1Oc1cccc(F)c1` stands 41.2%. On to `COCc1ncn2c1CN(C(=O)c1ccc[nH]1)CC2`, for which the INHIBITION is -20.1%. Take `CCC1CCCN(C(=O)NCc2cccnc2-n2cccn2)C1` (stereo not drawn): the INHIBITION is 33.8%. The value for `CN(Cc1cnn(C)c1)C(=O)C(c1ccccc1)N1CCSCC1` (stereo not drawn) was -13.4%. Under `COc1ccc(C(C)N(C)Cc2c(C(C)(C)C)[nH]c3ncccc23)cc1` (stereo not drawn) stands -19%; under `O=C(c1ccccc1)C1CCN(c2cncc(-n3cccn3)n2)CC1`, 74.8%. Under `N[C@@H]1CCC[C@@H](Oc2ccc(F)cc2Oc2cccc(F)c2)[C@@H]1O` stands 23.2%. As for `Cc1cccc(C(=O)N2C[C@@H](OCc3ccncc3)[C@@H]3OCCC[C@@H]32)n1`, the INHIBITION worked out at -69.9%. For the molecule `COc1cccc(CNC(=O)C(C)n2ccnc2C(C)C)c1OC` (stereo not drawn), the INHIBITION was 62.1%. Under `N#Cc1ccc(F)c(CN2CCNC(=O)C2c2cccs2)c1` (stereo not drawn) stands 23.1%; under `CC(C)(C)n1ncc(NCc2ccccc2)c(Cl)c1=O`, 61.1%. The value for `Cn1nccc1C(=O)N1CCC2(CC1)COC(COc1ccccn1)C2` (stereo not drawn) was 8.64%. The value for `COc1ccc(N2CCN(C(=O)NC(C)c3nncn3C)CC2)cc1` (stereo not drawn) was 19.4%; that for `c1ccc(-c2ccc3nc(C4CCN(CC5CC5)CC4)nn3c2)cc1` was 6.8%. With `CCc1nc(C2CCCN2C(=O)c2ccc(N3CCCC3)nn2)no1` (stereo not drawn), the INHIBITION was determined as 23.5%. On to `CC(C)N1CCC(NC(=O)c2cn(-c3ccc(F)cc3)nn2)C1` (stereo not drawn), for which the INHIBITION is on record as 23.7%. With `Cc1cc(CN2CCc3nc(C(C)C)nc(O)c3CC2)c(C)s1`, the INHIBITION came out at 62.9%. The value for `c1ccc(-c2nc(CN3CCOC(Cn4cccn4)C3)co2)cc1` (stereo not drawn) was 22.3%; that for `CC(=O)N1Cc2ccccc2C[C@H]1C(=O)N(C)Cc1ccccn1` was 40.7%; that for `COc1c(C2CCCN2C(=O)c2ccc(C(N)=O)s2)c(C)nn1C` (stereo not drawn) was 2.93%. The value for `O=C(C1CCC1)N1CCC2(COCc3cnc(-c4cccnc4)nc32)C1` (stereo not drawn) was -40.4%; that for `O[C@H]1[C@H](NCCSc2ccccn2)c2ccccc2C12CCNCC2` was 52.2%; that for `CCc1ncc(CN2CCOC(Cc3cccc(F)c3)C2)cn1` (stereo not drawn) was 56.1%.

For the molecule `CC1=Nc2c(c(=O)[nH]n2C2CCCCC2)C(c2ccc(C(=O)O)cc2)S1` (stereo not drawn), the INHIBITION was 36.55%. In the case of `COc1cccc(OCC(=O)N(C)c2cccnc2N(C)C)c1`, the INHIBITION is 33.1%. Under `Cn1cccc1C(=O)N1C[C@@H]2CCCO[C@@H]2[C@H](N2CCOCC2)C1` stands 30.5%; under `COCc1cc(N2CCc3onc(-c4cccc(OC)c4)c3C2)ncn1`, 82.2%; under `Cc1cccc(CN2CCN(c3ncnc4[nH]ccc34)CC2CCO)n1` (stereo not drawn), 58.1%. The value for `Cc1cnn(CC2CN(c3ncnc4[nH]ccc34)CCO2)c1` (stereo not drawn) was 19.4%; that for `CCCn1cc(C(=O)NC2CCC(n3cnnc3)CC2)c(C)n1` (stereo not drawn) was 18.5%; that for `CCc1cnc(C)nc1NCc1cnc2c(c1)CCC2` was 46.4%. Under `O=C(CN1CCCC(c2ncc[nH]2)C1)NCCCN1CCCCCC1=O` (stereo not drawn) stands 45.4%; under `CCn1nc(C)cc1C(=O)N1CC[C@H](OC)[C@H]2CN(CC3CC3)C[C@H]21`, -6.39%; under `Cc1cnn(CC2CN(c3ncnc4ccsc34)CCO2)c1` (stereo not drawn), 83.7%. Turning to `CC(=O)N1CC[C@@H]2O[C@H](C(=O)Nc3nc(C)cs3)C[C@@H]21`, the INHIBITION is listed as -24.1%.

Take `COc1ncc(CN2CCCC2c2[nH]ncc2C(=O)N(C)C)cn1` (stereo not drawn): the INHIBITION is recorded as 3.48%.

`CC1COCCN1Cc1nc(-c2cccc(C(F)(F)F)c2)no1` (stereo not drawn): the INHIBITION is 9.54%. Consider `CC1c2ncc(COCC3CC3)n2CCN1C` (stereo not drawn), for which the INHIBITION was determined as 21.7%. For the molecule `CC(C)N1CCC(Cc2cncc(-c3ccccc3C(=O)O)n2)C1` (stereo not drawn), the INHIBITION is on record as 15.9%.

As to `COc1ccc(Cl)cc1C(C(=O)O)N(C)Cc1ccon1` (stereo not drawn), the INHIBITION is listed as -73.6%. The value for `Cc1n[nH]c(NC(=O)c2ccc(COCC(F)(F)F)cc2)c1C` was 52.5%. Under `Cc1cccc(C2(CNC(=O)C(C)S(C)(=O)=O)CCCC2)c1` (stereo not drawn) stands 2.39%; under `CC(C)=CCN1CCN(Cc2nccn2C)[C@H]2CS(=O)(=O)C[C@H]21`, 23.9%. The value for `CN1CCN(C(=O)[C@H]2C[C@H]3[C@H](CCN3Cc3cccs3)O2)CC1` was -7.24%; that for `O=C(NCCc1nnc2n1CCC2)NCC1(c2cccc(F)c2)CC1` was -36.3%; that for `Cn1nc(Br)nc1Sc1ccccc1NC(=O)C1CC1` was 37.4%.

Take `CCCc1nc(C(=O)NCCN2CCC(c3ccccc3C)C2)cs1` (stereo not drawn): the INHIBITION is 85.1%.

Take `Cc1cnc(CN2CCN(C(C)c3nc(C)no3)CC2)cn1` (stereo not drawn): the INHIBITION was -14.8%. For `O=c1n(CCNCc2ccc(-c3ccccc3)cc2)nc2ccccn12`, the INHIBITION is given as 35.7%. The value for `COc1ccc(CN(C)[C@@H]2CN(C(=O)c3cncs3)C[C@H]2O)cc1` was 56.8%; that for `CNc1nc(C2CCCN2C(C)=O)nc2c1CCN(CC1CC1)C2` (stereo not drawn) was -2.42%; that for `O=C(CN(Cc1ccco1)C1CC1)N1CCCCCC1` was -8.11%.

As for `CC(C)COCCC(=O)Nc1cccnc1-n1cncn1`, the INHIBITION stood at 14.4%.

For the molecule `Cc1nc(O)c2nnn(C[C@H]3CCCN3C(=O)c3cccs3)c2n1`, the INHIBITION stood at 31.6%. Under `c1cnc(-c2nc(CN3CCN(CC4CC4)CC3)cs2)nc1` stands 77.85%. Under `CC1=N[C@@]2(CC[C@@H]3CN(C(=O)NCCc4ccccc4)C[C@@H]32)C(=O)N1` stands 13.6%; under `CCOCC(=O)Nc1nccn1Cc1ccccc1Cl`, 22.8%. For the molecule `Cc1nc(CCNC(=O)C2CC(=O)N(C(C)C)C2)sc1C` (stereo not drawn), the INHIBITION is recorded as 22.3%. Turning to `Fc1ccc2[nH]c([C@H]3CCN(C4CCOCC4)C3)nc2c1`, the INHIBITION is on record as 31.2%. Under `Cc1nc(NCc2ccc(F)cc2)cc(C(=O)N2CCOCC2)n1` stands -10.1%; under `O=C(c1cc(C2CC2)[nH]n1)N1CCN(Cc2ccncc2)CC1`, -0.113%; under `Cc1c(C2c3nc[nH]c3CCN2CCOCc2ccccc2)cnn1C` (stereo not drawn), 27.5%. The value for `CCCC1CN(CC(C)C)C(=O)c2cccnc2O1` (stereo not drawn) was 6.34%. Under `COCCNC(=O)[C@@H]1CC[C@@H]2[C@@H](CCN2Cc2cnn(C)c2)O1` stands 7.11%; under `Cc1ccc(F)c(S(=O)(=O)Nc2cn(C)cc(Br)c2=O)c1`, 8.53%.

Turning to `COc1ccc(-c2nc(CN(C)Cc3nncn3C)c(C)o2)c(C)c1C`, the INHIBITION is -29.1%. In the case of `CCOCc1cccc(S(=O)(=O)Nc2ccn(CC)n2)c1`, the INHIBITION is listed as 18.4%.

On to `COCC[C@]1(O)CCN(C2CCN(C(=O)C3CCC3)CC2)C[C@H]1C`, for which the INHIBITION is given as 36.4%. As to `CCOC(=O)C1(Cc2cccc(OC)c2)CCN(Cc2ncc[nH]2)CC1`, the INHIBITION amounted to 57.6%.

With `O=C1CC(c2ccc(F)c(F)c2)c2snc(C(=O)O)c2N1` (stereo not drawn), the INHIBITION was 27.6%. As to `CCS(=O)(=O)N1CCC(c2nn(CCN(C)C)c3ncccc23)C1` (stereo not drawn), the INHIBITION was 9.63%. Under `Cn1c(SCC(O)COCc2ccc(Cl)cc2)nnc1C1CC1` (stereo not drawn) stands -18.6%; under `Cc1ccc(NC2CCN(C(=O)c3cccnc3O)CC2)nn1`, 16.8%. Consider `CCC1CN(C)c2ccccc2CN1CCn1cncn1` (stereo not drawn), for which the INHIBITION is 40.6%. Regarding `Cc1nnc(SCC(=O)Nc2csc3nc(=O)c(C)nn23)s1`, the INHIBITION was 36.3%. Under `CC(C(=O)N1CCCN(c2ncccc2C#N)CC1)n1cncn1` (stereo not drawn) stands 11.4%; under `Cc1nc(CN2CCCCC2CCc2ccc(O)cc2)co1` (stereo not drawn), 12.6%; under `CN(CC(C)(CO)CO)C(=O)Nc1cc(Cl)cc(Cl)c1`, 26.515%. Under `Cn1cc(CC(=O)N2CCC(Nc3cccnn3)CC2)c2ccccc21` stands 66.8%. Regarding `O=c1cc(N2CCCCC2)cnn1CCCn1cccn1`, the INHIBITION was -54%. For `Cc1cc(C)n(CCN2CCC(N(C)Cc3nnc(C)n3C)C2)n1` (stereo not drawn), the INHIBITION worked out at 54.6%.
